Source: publication PMC7826789 (International Journal of Molecular Sciences, 2021)

Legend:
Conditions in all cases: Compound Concentration (nM):1000
[1] = test system: NEK3
[2] = test system: NEK4
[3] = test system: NEK5
[4] = test system: NEK6
[5] = test system: NEK7
[6] = test system: NEK9
[7] = test system: T1, NIK
T1 construct: gene MAP3K14

[8] = test system: T2, NIM1
T2 construct: gene MGC42105

[9] = test system: NLK
[10] = test system: T3, OSR1
T3 construct: gene OXSR1

[11] = test system: PAK1
[12] = test system: PAK2
[13] = test system: PAK3
[14] = test system: PAK4
[15] = test system: PAK6
[16] = test system: PAK7
[17] = test system: T4, PCTK1
T4 construct: gene CDK16

[18] = test system: T5, PCTK2
T5 construct: gene CDK17

[19] = test system: T6, PCTK3
T6 construct: gene CDK18

[20] = test system: PDGFRA
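Note: KINOMEscan scanMAX binding as percent activity remaining versus control; lower means stronger binding.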

| Structure (SMILES) | Percent Control [1] [%] | Percent Control [2] [%] | Percent Control [3] [%] | Percent Control [4] [%] | Percent Control [5] [%] | Percent Control [6] [%] | Percent Control [7] [%] | Percent Control [8] [%] | Percent Control [9] [%] | Percent Control [10] [%] | Percent Control [11] [%] | Percent Control [12] [%] | Percent Control [13] [%] | Percent Control [14] [%] | Percent Control [15] [%] | Percent Control [16] [%] | Percent Control [17] [%] | Percent Control [18] [%] | Percent Control [19] [%] | Percent Control [20] [%] |
| --- | --- | --- | --- | --- | --- | --- | --- | --- | --- | --- | --- | --- | --- | --- | --- | --- | --- | --- | --- | --- |
| NS(=O)(=O)c1ccc(N/N=C2\C(=O)Nc3ccc(C(=O)NCCc4c[nH]cn4)cc32)cc1 [GW300660X] | 78 | 80 | 100 | 100 | 100 | 100 | 74 | 14 | 100 | 100 | 100 | 81 | 100 | 100 | 100 | 100 | 2.2 | 100 | 100 | 54 |
| COc1cc(C)c(N(C)C(=O)CN(C)C)cc1Nc1nc(Nc2cccc(F)c2C(N)=O)c2cc[nH]c2n1 [GSK2219385] | 94 | 100 | 94 | 100 | 91 | 90 | 100 | 80 | 95 | 100 | 100 | 74 | 100 | 100 | 96 | 82 | 79 | 100 | 100 | 100 |
| Cl.O=C(Nc1ccc(Oc2ccc3[nH]c(NC(=O)c4ccco4)nc3c2)cc1)Nc1cc(C(F)(F)F)ccc1F [GW683134A] | 97 | 81 | 96 | 100 | 100 | 10 | 100 | 97 | 87 | 100 | 100 | 100 | 5.6 | 100 | 92 | 100 | 100 | 100 | 100 | 11 |
| NS(=O)(=O)c1ccc(N/N=C2\C(=O)Nc3ccc(-c4cnco4)cc32)cc1 [GW276655] | 96 | 99 | 72 | 77 | 82 | 79 | 37 | 84 | 100 | 100 | 87 | 82 | 100 | 95 | 76 | 88 | 1.4 | 76 | 100 | 79 |
| COc1cccc(-n2ncc3c(N/N=C/c4ccncc4)ncnc32)c1 [GW784752X] | 86 | 100 | 100 | 100 | 92 | 90 | 100 | 86 | 91 | 99 | 100 | 100 | 100 | 100 | 96 | 100 | 25 | 70 | 100 | 36 |
| NS(=O)(=O)c1ccc(N/N=C2\C(=O)Nc3ccc(C(=O)NCc4ccncc4)cc32)cc1 [GW300657X] | 84 | 89 | 92 | 97 | 62 | 64 | 95 | 72 | 96 | 75 | 100 | 100 | 63 | 100 | 81 | 87 | 0.2 | 22 | 68 | 27 |
| C[C@@H](Oc1cc(-n2cnc3ccc(OC4CCN(C)CC4)cc32)sc1C(N)=O)c1ccccc1Cl [GSK579289A] | 92 | 79 | 63 | 100 | 69 | 19 | 82 | 51 | 100 | 100 | 100 | 84 | 0 | 100 | 75 | 74 | 94 | 94 | 86 | 54 |
| Nc1ncnc2occ(-c3ccc(NC(=O)Nc4cc(C(F)(F)F)ccc4F)cc3)c12 [GW770249X] | 98 | 71 | 82 | 100 | 100 | 38 | 100 | 100 | 100 | 100 | 100 | 100 | 31 | 100 | 100 | 100 | 82 | 29 | 31 | 1.4 |
| Cl.O=S1CCN(Cc2ccc(-c3ccc4ncnc(Nc5ccc(OCc6ccccc6)c(F)c5)c4c3)o2)CC1 [GW576924A] | 100 | 100 | 100 | 100 | 100 | 100 | 100 | 100 | 100 | 100 | 100 | 100 | 78 | 100 | 100 | 100 | 100 | 100 | 100 | 84 |
| CN(C)c1cc2c(Nc3ccc4c(cnn4Cc4ccccc4)c3)ncnc2cn1 [GW282974X] | 77 | 99 | 48 | 27 | 78 | 88 | 86 | 74 | 90 | 100 | 89 | 79 | 26 | 98 | 87 | 88 | 87 | 100 | 100 | 100 |
| CC1=C(C(=O)Nc2ccc3[nH]ncc3c2)C(c2ccc3ccccc3c2)CC(=O)N1 (stereo not shown) [GSK270822A] | 70 | 84 | 100 | 100 | 77 | 70 | 82 | 77 | 98 | 74 | 85 | 93 | 79 | 85 | 89 | 83 | 89 | 100 | 96 | 100 |
| COC(=O)Nc1nc2ccc(Oc3ccc(NC(=O)Nc4cc(C(F)(F)F)ccc4F)cc3)cc2s1.Cl [GW693917A] | 87 | 83 | 76 | 100 | 100 | 50 | 80 | 79 | 95 | 100 | 100 | 100 | 43 | 100 | 82 | 91 | 74 | 72 | 78 | 11 |
| CCc1ccc(Oc2nccc(-c3c(-c4ccc(F)cc4)ncn3C3CCNCC3)n2)cc1 [SB-242719] | 100 | 96 | 100 | 100 | 100 | 100 | 100 | 83 | 25 | 100 | 100 | 100 | 71 | 100 | 82 | 98 | 87 | 100 | 94 | 100 |
| CCS(=O)(=O)c1ccc(OC)c(Nc2ncc(-c3cccc(OC)c3)o2)c1 [GW580509X] | 100 | 100 | 100 | 100 | 100 | 100 | 92 | 100 | 100 | 100 | 100 | 100 | 100 | 100 | 96 | 100 | 100 | 100 | 100 | 69 |
| COc1ccc2[nH]c3c4[nH]c5ccc(OC)cc5c4c4c(c3c2c1)C(=O)NC4=O [GW296115X] | 67 | 85 | 76 | 87 | 92 | 100 | 20 | 100 | 52 | 100 | 70 | 91 | 4.2 | 90 | 100 | 91 | 99 | 72 | 80 | 11 |
| COc1cc(C=NNc2ncnc3c2cnn3-c2ccccc2)ccc1O [GW513184X] | 100 | 100 | 76 | 82 | 100 | 100 | 92 | 100 | 100 | 100 | 100 | 100 | 50 | 100 | 100 | 100 | 29 | 38 | 84 | 63 |
| Cl.c1ccc(Cc2nc3ccc(Nc4ncnc5ccccc45)cc3[nH]2)cc1 [GR269666A] | 100 | 100 | 100 | 100 | 100 | 100 | 100 | 94 | 100 | 100 | 100 | 100 | 100 | 100 | 100 | 100 | 100 | 100 | 100 | 49 |
| CN1CCN(C(=O)c2ccc(NC(=O)Nc3ccc(N(C)c4ccnc(Nc5ccc(CS(C)(=O)=O)cc5)n4)cc3)cc2)CC1.Cl [GW830263A] | 66 | 85 | 82 | 100 | 93 | 62 | 100 | 99 | 80 | 98 | 92 | 50 | 0 | 46 | 92 | 67 | 76 | 91 | 96 | 2 |
| COc1cc2ncn(-c3cc(O[C@H](C)c4ccccc4Cl)c(C(N)=O)s3)c2cc1OC [GSK237701A] | 85 | 88 | 9.1 | 100 | 63 | 19 | 100 | 48 | 98 | 78 | 98 | 93 | 7.6 | 93 | 88 | 100 | 90 | 100 | 100 | 24 |
| CC1=C(C(=O)Nc2ccc3[nH]ncc3c2)C(c2ccc(Cl)c(Cl)c2)CC(=O)N1 (stereo not shown) [GSK299115A] | 80 | 89 | 58 | 95 | 87 | 68 | 76 | 79 | 78 | 73 | 94 | 84 | 96 | 82 | 79 | 91 | 85 | 100 | 93 | 100 |
